Assay outcomes: PubChem, National Center for Advancing Translational Sciences (NCATS)
An excerpt weighted towards active compounds, which were near 8.9% of everything screened.
KB-3-1 cytotox: KB-3-1 parental cell cytotoxicity; actives 1.4% (n = 400,000); Potency, µM (doses to about 46.1 µM), most hits filed as cytotoxic; KB-3-1 viability, CellTiter-Glo ATP luminescence, 72 h; AID 1347075; note: potency is the fitted concentration of half-maximal effect; % is set by controls: 0 for no effect and ±100 for the full control effect; nearly all actives have a fitted effect of over 60% in size
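Parental KB-3-1 adenocarcinoma cells in phenol-red-free DMEM with 10% FBS were pin-treated with compounds at several concentrations, incubated 72 h at 37 °C, and viability read by CellTiter-Glo luminescence; concentration-effect curves were fitted after normalization.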
SW480 rerep: induces DNA re-replication in SW480 colon adenocarcinoma cells. SW480 DNA re-replication, Hoechst DNA content imaging, 48 h. Potency, µM (series often up to 46.1 µM), for inactives: top-dose re-replication activation, usual class: activators. actives 1.8% (n = 340,000). AID 624297; note: potency is the fitted concentration of half-maximal effect; % of control where 0% means no effect; nearly all actives have a fitted effect of over 55% in size
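Readout is total intensity of Hoechst-stained nuclei, excited at 405 nm and collected at 500-530 nm. Compound treatment lasted 48 hr at 37 C in 5% CO2 before staining.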
D3 ag: D3 dopamine receptor (human) agonism | P35462 | D3R DiscoveRx beta-arrestin cells, luminescence, 90 min | max activation, % | actives 0.58% (n = 410,000); in the data active = max activation above about 30%; note: 0% is about no effect
Target sequence (P35462 whole entry, looked up): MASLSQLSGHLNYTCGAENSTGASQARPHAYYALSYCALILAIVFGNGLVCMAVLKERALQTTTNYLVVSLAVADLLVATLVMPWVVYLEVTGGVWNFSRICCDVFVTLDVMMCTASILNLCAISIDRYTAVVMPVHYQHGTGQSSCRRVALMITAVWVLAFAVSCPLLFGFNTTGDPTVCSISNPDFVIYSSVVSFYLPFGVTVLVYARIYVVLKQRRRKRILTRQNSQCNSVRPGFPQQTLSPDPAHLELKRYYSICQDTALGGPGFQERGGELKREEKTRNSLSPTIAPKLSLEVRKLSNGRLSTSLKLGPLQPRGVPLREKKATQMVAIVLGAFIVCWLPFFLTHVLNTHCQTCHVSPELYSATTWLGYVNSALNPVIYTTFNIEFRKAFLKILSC
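Agonist-mode cell screen: cells plated at 1500/well and incubated overnight at 37 °C, then exposed to library compounds for 90 min at 37 °C. Detection reagent was added for 30–60 min at room temperature, and luminescence was read.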
D3 antag: antagonists of human D3 dopamine receptor; P35462; D3R cells, DiscoveRx beta-arrestin luminescence, antagonist mode; stronger effect = lower value; max response, negative = inhibition, %; actives 2.5% (n = 360,000); AID 652054; in the data active = max response below about -50%; inconclusive = no clear call, values can overlap the other calls; note: % is set by controls: 0 for no effect and ±100 for the full control effect
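Cells plated overnight at 1500 cells/well, then exposed to library compounds with dopamine controls for 90 minutes at 37 degrees C. DiscoveRx reagent added for 30–60 minutes at room temperature; luminescence read, quantitative HTS format.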
MCF10A rereplic: inducers of DNA re-replication in MCF 10A breast cells. MCF 10A DNA re-replication, Hoechst nuclear intensity, 48 h. Potency, µM (top dose mostly 46.1 µM), inactives show at the highest dose activity, positive = re-replication, usual class: activators. AID 624296. actives 2.9% (n = 350,000); note: potency is the fitted concentration of half-maximal effect; % of control where 0% means no effect; nearly all actives have a fitted effect of over 50% in size
KB-V1 cytotox: KB-V1 MDR subline cytotoxicity; Potency, µM (top dose mostly 46.1 µM), most hits filed as cytotoxic; actives 3.4% (n = 400,000); KB-V1 MDR cells viability, CellTiter-Glo, 72 h; note: potency is the fitted concentration of half-maximal effect; % is set by controls: 0 for no effect and ±100 for the full control effect; nearly all actives have a fitted effect of over 60% in size
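Following 72 h at 37 degrees C with compound, KB-V1 cell viability was read by CellTiter-Glo luminescence, medium being phenol-red-free DMEM plus 10% FBS; concentration-response parameters came from normalized, curve-fitted qHTS data.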
Starred values were filed as active, the others as inactive; [ ] = dose if it differs, or a comment. Unless noted, calls come from the whole dose curve; as a rule, active = well fitted curve in the direction sought with a large enough effect; inconclusive = small, poorly fitted or top-dose-only effect, or another doubt; inactive = no such curve, though single readings can be large; an effect the other way counts as inactive or inconclusive.

Screening Cc1ccc(NC2=C(N3CCCCC3)C(=O)c3ccccc3C2=O)cc1 returned KB-3-1 cytotox inconclusive, SW480 rerep 2.91µM*, D3 ag -12.1, D3 antag -62.6*, MCF10A rereplic 5.8µM* and KB-V1 cytotox inactive.
For Cc1nn(CC(=O)Nc2cccc(C(F)(F)F)c2)c(=O)c2nn(-c3ccccc3)c(C)c12 the results were KB-3-1 cytotox inactive, D3 ag 4.9 and KB-V1 cytotox inactive.
CCCC1=Nc2cc(C(=O)NC3CCCCC3)ccc2Sc2ccc(C)cc21 was read as KB-3-1 cytotox 0.517µM*, D3 ag -18.1 and KB-V1 cytotox 0.82µM*.
Screening N#CCSc1n[nH]c2nc3c(c(=O)n12)C1(CCCCC1)Cc1ccccc1-3 returned KB-3-1 cytotox inactive, SW480 rerep inconclusive, D3 ag 1.7, D3 antag -11.5, MCF10A rereplic 16.4µM* and KB-V1 cytotox inactive.
For O=C(NCc1ccccn1)c1ccc(Cn2cc(C(F)(F)F)ccc2=O)cc1 the results were KB-3-1 cytotox inactive, SW480 rerep 3.2%, D3 ag 2.5, D3 antag 18.6, MCF10A rereplic -2.8% and KB-V1 cytotox inactive.
CC1(C)CC2CC(C)(CN2S(=O)(=O)c2cccc(C(=O)O)c2)C1 (centres undefined) was read as KB-3-1 cytotox inactive, SW480 rerep -18.9%, D3 ag 0.9, D3 antag 19.1, MCF10A rereplic -11.1% and KB-V1 cytotox inactive.
CCCN(CCC)CCNC(=O)Cn1cnc2sc(C)c(S(=O)(=O)N3CCN(c4ccccc4OC)CC3)c2c1=O was read as KB-3-1 cytotox inactive, D3 ag 6.6 and KB-V1 cytotox inactive.
For CC1CCN(CCOCCOc2ccccc2-c2ccccc2)CC1 the results were KB-3-1 cytotox inactive, SW480 rerep 26.7%, D3 ag -19.5, D3 antag -82.2*, MCF10A rereplic inconclusive and KB-V1 cytotox 11.6µM*.
Cc1c(Cl)c(-c2n[nH]c(=S)n2-c2ccc(F)cc2)nn1C was read as KB-3-1 cytotox inactive, SW480 rerep 2.5%, D3 ag -4.5, D3 antag -65.9*, MCF10A rereplic -4.2% and KB-V1 cytotox inactive.
Screening Cc1ccc2nc(NC(=O)C3CCN(C(=O)c4ccc(F)cc4)CC3)sc2c1 returned KB-3-1 cytotox inconclusive, SW480 rerep -4.7%, D3 ag 1.2, D3 antag 5.9, MCF10A rereplic inconclusive and KB-V1 cytotox inconclusive.
Cc1cccc(C)c1NC(=O)Nc1nnc([C@@H]2C[C@H](O)[C@@H](CO)O2)s1 was read as KB-3-1 cytotox inactive, D3 ag -0.6, D3 antag 0.0 and KB-V1 cytotox inconclusive.
Screening CCN(CC)CCn1c(NCc2cc(OC)ccc2OC)nc2ccccc21 returned KB-3-1 cytotox inactive, SW480 rerep -5.5%, D3 ag -2.3, D3 antag -87.8*, MCF10A rereplic inconclusive and KB-V1 cytotox inconclusive.
For CC1CCN(CCCCOc2ccccc2-c2ccccc2)CC1 the results were KB-3-1 cytotox inconclusive, SW480 rerep inconclusive, D3 ag -37.8, D3 antag -99.4*, MCF10A rereplic inconclusive and KB-V1 cytotox inconclusive.
For Cc1ccc(CCNS(=O)(=O)c2cnc[nH]2)cc1 the results were KB-3-1 cytotox inactive, SW480 rerep 4.6%, D3 ag -4.0, D3 antag -66.0*, MCF10A rereplic inconclusive and KB-V1 cytotox inactive.
For O=c1oc2ccccc2cc1-c1cn2cc(Cc3cc(Cl)ccc3Cl)sc2n1 the results were KB-3-1 cytotox inactive, D3 ag -5.7 and KB-V1 cytotox inconclusive.
Screening Cc1noc(NS(=O)(=O)c2ccc(N/C=C/C(=O)c3ccc(F)cc3)cc2)c1C returned KB-3-1 cytotox inactive, SW480 rerep 2.2%, D3 ag 2.5, D3 antag 0.1, MCF10A rereplic -3.0% and KB-V1 cytotox inconclusive.
CCCCC(=O)N1C/C=C\C(c2ccc(OC)cc2)N(Cc2ccc(F)cc2)C(=O)[C@H]1Cc1ccccc1 (some centres undefined) was read as KB-3-1 cytotox inconclusive, SW480 rerep 3.66µM*, D3 ag 3.0, D3 antag -5.4, MCF10A rereplic inconclusive and KB-V1 cytotox inactive.
Screening O=C(N/N=C/c1cc(Cl)cc([N+](=O)[O-])c1O)C1CC1 returned KB-3-1 cytotox inconclusive, SW480 rerep -11.5%, D3 ag -19.4, D3 antag -56.6*, MCF10A rereplic 14.8% and KB-V1 cytotox inconclusive.
`CCOC(=O)c1c(NC(=O)c2ccc(S(=O)(=O)N3CCC(C)CC3)cc2)sc2c1CCN(C)C2` gave D3 ag -24.3.
